Out of some 310,000 compounds screened, about 1,000 (0.32%) were called active. These entries were drawn from the full list. Results with a measured potency or affinity are listed apart. Values without a mark were called inactive. The rule behind the calls is not given here.

The experiment can be described thus: Inhibition of PhoP regulon, Salmonella typhi GFP reporter cells, confirmation, 4 h (AID 1850).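 Note: 0% = induced wells with vehicle and 100% = uninduced wells.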 To be noted: Salmonella Typhi PhoP-promoter GFP reporter, fluorescence, at 50 µM, active compounds read high.
What is called inhibition is the drop in the measured response relative to a control, in per cent. As for `COc1cccc(/C=N/NC(=O)CN2CC(c3ccccc3)CC2=O)c1O` (configuration not stated), the inhibition was 3.81%.
Next, `COc1cccc(/C=N/NC(=O)CN2CC(c3ccccc3)CC2=O)c1OC` (configuration not stated): -3.73%; `COc1cc(OC)c(C2=NOC(C(=O)N3CCc4ccccc4C3)C2)cc1Cl` (configuration not stated): -5.06%.
Next, `COC(=O)c1cccc(N(CC(=O)NC2CCCCC2)C(=O)CNC(=O)c2cccs2)c1`: 7.52%.
Take `COc1ccc(CNc2nc3ccccc3n2CCN2CCCCC2)cc1`: the inhibition was -9.45%.
For `CCN(CC)c1ccc(CNc2nc3ccccc3n2CCN2CCOCC2)cc1` the value was 6.95%.
Next, `COC(=O)N/N=C/c1ccccc1Cl`: 9.79%; `COC(=O)N/N=C/c1ccccc1`: 3.82%; `O=C(CSc1ccc2c(c1)OCCO2)NC(=O)Cc1ccccc1`: -0.51%.
Next, `Cc1cccc(/C=C/c2onc(C)c2S(=O)(=O)N2CCC(C(=O)N3CCCCCC3)CC2)c1`: -16.2%; `CCOC(=O)c1cc2c(=O)n3ccccc3nc2n(C)c1=NC(=O)c1c(-c2c(F)cccc2Cl)noc1C`: -5.85%.
As for `CC1CCCCN1CCCNC(=O)c1ccc(Br)cc1` (configuration not stated), the inhibition is 8.17%.
Next, `CC(C)CNC(=O)COC(=O)c1ccc(Cl)c(S(=O)(=O)N2CCc3ccccc32)c1`: 1.54%.
For `C[C@@H](NCCc1ccc(O)cc1)[C@@H](O)c1ccc(O)cc1` the value was -9.6%; for `C[C@H](NCCc1ccc(O)cc1)[C@H](O)c1ccc(O)cc1`, -4.37%.
For `Cc1ccnc(NC(=O)C(C)N2C(=O)c3ccccc3S2(=O)=O)c1` (configuration not stated) the value was 6.11%; for `CCOc1ccccc1NC(=O)NNC(=O)c1ccc2ccccc2c1`, 9%.
As for `COc1cccc(-c2nnc(NC(C)=O)o2)c1`, the inhibition is -10.6%.
For `O=C(Nc1nnc(-c2ccco2)o1)c1ccc(Cl)s1` the value was 2.73%; for `COCCN(C(=O)COC(=O)C1(C)CC1(Cl)Cl)c1c(N)n(Cc2ccccc2)c(=O)[nH]c1=O` (configuration not stated), -4.07%; for `O=C(NC1CCN(C(=S)Nc2ccc(F)cc2)CC1)C1CCCCC1`, 1.22%.
With `Cc1ccc(CNC(=O)C2CCC(=O)N(Cc3cccc(C(F)(F)F)c3)C2)o1` (configuration not stated), the inhibition was -2.94%.
Next, `Cc1ccc(NC(=O)CNCc2ccccc2)c(Br)c1`: 19.8%; `Cc1ccc(NC(=O)CN(C)C2CCCCC2)cc1Cl`: 17.3%.
Next, `CN(CC(=O)Nc1ccc(Cl)c(Cl)c1)C1CCCCC1`: 9.2%; `O=C(CCN(CCO)Cc1ccccc1)Nc1ccc(Br)cc1`: 20.3%.
Regarding `Cc1ccc(NC(=O)CNCc2cccs2)cc1Br`, the inhibition was 2.2%.
For `CCN(CCC(=O)Nc1cc(OC)cc(OC)c1)Cc1ccccc1` the value was -6.75%.
Turning to `N#Cc1cc(NC(=O)c2ccc(F)cc2)c(=O)n2c1[nH]c1ccccc12`, the inhibition was -0.7%.
Turning to `CCn1cc(CN2CCC(C(=O)Nc3cccc(-c4cccc(OC)c4)c3)CC2)cn1`, the inhibition is -5.91%.
For `CN1CCN(C(=O)/C(=C\c2ccccc2)c2ccccc2)CC1` the value was 3.28%; for `Cc1cccc(-n2cc(-c3ccccc3)c3c(=O)[nH]cnc32)c1`, -10.3%.
For `COc1ccc(CCNC(=O)CN(c2cccc([N+](=O)[O-])c2)S(C)(=O)=O)cc1` the value was -12%.
Next, `Cc1ccccc1C(=O)N1CCN(S(=O)(=O)c2ccccc2)CC1`: -4.37%; `O=C(CSc1nnc(SCc2ccccc2Cl)s1)N/N=C/c1ccc(C(=O)O)cc1`: -6.94%.
As to `COC(=O)c1cc(S(=O)(=O)N2CCN(c3ccccc3F)CC2)c[nH]1`, the inhibition is -1.3%.
Next, `O=C(O)c1cccc(N2C(=O)CSC2=S)c1`: 65.1%.
Consider `O=C1CSC(=S)N1c1cccc(Cl)c1`, for which the inhibition was -2.26%.
For `Cc1cc(NC(=O)NN2CCOCC2)nn1-c1c(Cl)cccc1Cl` the value was -1.26%; for `Nc1nc(SCC(=O)Nc2ccc([N+](=O)[O-])cc2)[nH]c(=O)c1NC(=O)c1ccc(Br)o1`, -2.49%.
For `c1cncc(-c2nnc(SCc3cccc4ccccc34)o2)c1` the value was 8.54%.
Next, `Cc1ccc2[nH]c3c(c2c1)CCc1cn[nH]c1-3`: -6.69%; `c1ccc2c3c([nH]c2c1)-c1[nH]ncc1CC3`: -5.34%.
In the case of `Cc1ccc2c(c1)C1C3CCC(C3)C1S(=O)N2` (configuration not stated), the inhibition was -0.67%.
Next, `COc1cc2ccccc2cc1C(=O)Nc1cccnc1`: -16.1%; `Nc1nc(-c2ccccn2)nc(N)c1Cc1ccc(Cl)cc1Cl`: -4%.
Next, `Clc1ccc(Cc2ccc(Cl)nn2)c(Cl)c1`: -3.15%; `Nc1nnc(Cc2ccc(Cl)cc2Cl)s1`: -0.54%.
With `Cc1nc(N)c(Cc2ccccc2F)c(N)n1`, the inhibition is 8.16%.
For `CCOC(=O)C1(Cc2cccc(OC)c2)CCN(Cc2cnc(SC)nc2)CC1` the value was -3.1%.
Next, `CC(/C=C/c1ccc2c(c1)OCO2)=N/NC(=O)COc1ccc(C)cc1`: -7.1%.
Next, `CS(=O)(=O)c1ccc(Cl)c(NC(=O)COC(=O)/C=C/c2cnc3ccccc3n2)c1`: 5.47%; `O=C(Nc1nc(-c2cccs2)cs1)c1ccc(Cl)s1`: -14%; `O=C(Nc1nc(-c2ccccn2)cs1)c1ncc(Cl)c(Cl)c1Cl`: -0.4%.
Turning to `O=C(Nc1nc(-c2ccccn2)cs1)c1ccco1`, the inhibition was 2.93%.
For `Cc1csc(NC(=O)c2ccc(Br)s2)n1` the value was 11.7%; for `COC(=O)C(Cc1ccccc1)N1CCS(=O)(=O)CC1` (configuration not stated), 9.2%.
For `CCCCOc1ccc(/C(O)=C2/C(=O)C(=O)N(CCN(C)C)C2c2ccc(O)c(OC)c2)cc1` (configuration not stated) the value was -11.8%; for `O=C(Nc1ccccn1)c1ccc2c(c1)S(=O)(=O)c1ccccc1C2=O`, -0.07%.
Take `COc1ccccc1CNc1cc(C)ccc1C`: the inhibition was 4.32%.
For `COc1ccc(CCN(Cc2nc3ccccc3c(=O)[nH]2)C(=O)C2CC2)cc1` the value was -4.16%; for `Cc1ccc(C(=O)N/C(=C\c2ccc(-c3ccccc3[N+](=O)[O-])o2)C(=O)NCCCN(C)C)cc1`, -1.46%; for `CN(C)CCCNC(=O)/C(=C\c1ccc(-c2ccc(Br)cc2)o1)NC(=O)c1ccccc1`, 22.2%.
Next, `CN(C)CCNC(=O)/C(=C/c1ccc(-c2cccc(Cl)c2)o1)NC(=O)c1ccccc1`: 20.4%; `Cc1ccc(C(=O)N/C(=C\c2ccc(-c3cccc([N+](=O)[O-])c3)o2)C(=O)NCCCN(C)C)cc1`: 16.2%.
Next, `Cc1ccc(C(=O)N/C(=C/c2ccc(-c3ccc([N+](=O)[O-])cc3)o2)C(=O)NCCCN(C)C)cc1`: -1.29%; `CN(C)CCCNC(=O)/C(=C/c1ccc(-c2ccc([N+](=O)[O-])cc2)o1)NC(=O)c1ccccc1`: 8.87%.

The record behind these values is PubChem BioAssay AID1850 (Southern Research Specialized Biocontainment Screening …, 2009).
